{"source": "PubChem BioAssay AID493185", "about": "(National Center for Advancing Translational Sciences (NCATS), 2011)", "note": "Activity calls are given as the source filed them. Entries that show only a call come without a potency. Calls come from the whole dose curve; as a rule, active = well fitted activation curve with a large enough effect; inconclusive = small, poorly fitted or top-dose-only effect; inactive = no such curve, though single readings can be large or run the other way.", "data": [{"experiment": "Counterscreen for Identifying a Potential Treatment of Ataxia-Telangiectasia: Hit Validation", "conditions": "cell-free AlphaLISA/AlphaScreen artifact counterscreen, PBS only, no cells; series mostly up to 76.9 µM", "method_in_brief": "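Without cells, compounds at up to 76.7 uM final were combined with premixed anti-pKAP1/anti-KAP1 AlphaLISA bead reagents, protease inhibitors and lysis buffer; signal read after 6 hr at 25C to flag assay-platform artifacts.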", "values": [{"smiles": "COc1ccc(N(CCC#N)C(=O)/C(C#N)=C\\c2cccs2)cc1", "Potency": "inactive"}, {"smiles": "CC(=O)c1ccc([N+](=O)[O-])c(CS(=O)(=O)c2ccc(Cl)cc2)c1", "Potency": "inactive"}, {"smiles": "CCCN1C2CCCC1CC(NC(=S)Nc1cccc(C)c1C)C2", "note": "(stereo not given)", "Potency": "inactive"}, {"smiles": "Cc1cc(C)n2nc(C(=O)OCCOc3ccc(F)cc3)nc2n1", "Potency": "inactive"}, {"smiles": "CCc1oc(C(=O)OC)cc1CSC(=N)N", "Potency": "inactive"}]}]}
